Reference: the supplement of paper PMC3414501
Where a name gives a salt, the structure may show the parent alone.

system: S. cerevisiae AD1-9 (efflux-pump deficient), vegetative growth in YPD; assay: growth sensitivity score (doubling time z-score vs DMSO controls); higher = slower growth, strongly negative scores also mark growth inhibition (complete suppression), active = hit call of the paper
In short: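 Optical density of Saccharomyces cerevisiae cultures in microtiter plates was followed every 15 min for 24 hours after seeding at an OD600 of 0.065. Eight solvent-only wells were run per experiment. Growth sensitivity scores were found by subtracting the solvent-only mean from the compound mean and dividing by the solvent-only standard deviation.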

Growth sensitivity score, active:
CC(=O)[C@@]1(O)CC[C@H]2[C@@H]3C[C@H](C)C4=CC(=O)CC[C@]4(C)[C@H]3CC[C@@]21C [Medroxyprogesterone] (stock concentration (mM, diluted 1:100): 10) 4.15
C[C@@H](c1ncncc1F)[C@](O)(Cn1cncn1)c1ccc(F)cc1F [Voriconazole] (stock concentration (mM, diluted 1:100): 9.9) 20.3
C=CC[C@@H]1/C=C(\C)C[C@H](C)C[C@H](OC)[C@H]2O[C@@](O)(C(=O)C(=O)N3CCCC[C@H]3C(=O)O[C@H](/C(C)=C/[C@@H]3CC[C@@H](O)[C@H](OC)C3)[C@H](C)[C@@H](O)CC1=O)[C@H](C)C[C@@H]2OC [Tacrolimus] (stock concentration (mM, diluted 1:100): 10) 20.9
CN(C)CCCSc1ccccc1NC(=O)/C=C/c1ccccc1 [Cinanserin] (stock concentration (mM, diluted 1:100): 10) 41.8

Growth sensitivity score, inactive:
CNS(=O)(=O)Cc1ccc2[nH]cc(CCN(C)C)c2c1 [Sumatriptan succinate] (stock concentration (mM, diluted 1:100): 7.2) 0.45
CCOC(=O)OC(C)OC1=C(C(=O)Nc2ccccn2)N(C)S(=O)(=O)c2ccccc21 (configuration not stated) [Ampiroxicam] (stock concentration (mM, diluted 1:100): 10) -0.54
CC[C@@H]1C(=O)OC[C@@H]1Cc1cncn1C [Pilocarpine hydrochloride] (stock concentration (mM, diluted 1:100): 10) 0.16
